Structures are written as SMILES. Where “and” joins values, the source holds several entries; their conditions need not be identical. Identical values can stand only once. Compounds without any hit were thinned out: in the full panel of roughly 83,000, 20% have a hit.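 Compound tested at a single concentration for 48 hours in 96-well plates; a percent growth value below 10 was scored as active.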 Calls of active or inactive are those of the source.

Holding throughout (assay): NCI-60 one-dose screen, 48 h (100 = growth as untreated, 0 = no growth, -100 = all killed)
The test system of one experiment is HCT-15 colon. The note with it: 10 µM unless noted.
A further experiment concerns HT29 colon. To be noted: 10 µM unless noted.
A further experiment has as its system SNB-75 CNS. The note with it: 10 µM unless noted.
For another experiment, the system named is SNB-19 CNS. The note with it: 10 µM unless noted.
Another experiment has as its system U251 CNS. To be noted: 10 µM unless noted.
Another experiment concerns PC-3 prostate. To be noted: 10 µM unless noted.
Another experiment relates to SK-MEL-5 melanoma. To be noted: 10 µM unless noted.
The next experiment deals with UACC-62 melanoma.
For the next experiment, the system named is LOX IMVI melanoma. The note with it: 10 µM unless noted.
A further experiment relates to SK-MEL-28 melanoma. To be noted: 10 µM unless noted.
The test system of the next experiment is SK-MEL-2 melanoma. The note with it: 10 µM unless noted.
A further experiment has as its system SN12C renal. The note with it: 10 µM unless noted.
Another experiment concerns UO-31 renal. The note with it: 10 µM unless noted.
The next experiment concerns TK-10 renal.
For a further experiment, the system named is CAKI-1 renal. The note with it: 10 µM unless noted.
For a further experiment, the system named is CCRF-CEM leukemia. The note with it: 10 µM.
In the next experiment the test system is MOLT-4 leukemia. The note with it: 10 µM unless noted.
A further experiment relates to ACHN renal. The note with it: 10 µM unless noted.
In a further experiment the test system is A498 renal. To be noted: 10 µM unless noted.
For the next experiment, the system named is EKVX NSCLC. The note with it: 10 µM.

On to `CC1CCC2(C(=O)O)CCC3(C)C(=CCC4C5(C)CCC(O)C(C)(C)C5CCC43C)C2C1C` (stereo not given), for which the growth is 32.4% (inactive) and 66.2% (inactive) in the experiment on HCT-15 colon; 48.3% (inactive) and 111% (inactive) in the experiment on HT29 colon; 32.2% (inactive) and 95.6% (inactive) in the experiment on SNB-75 CNS; 63.4% (inactive) and 91.6% (inactive) in the experiment on SNB-19 CNS; 42.9% (inactive) and 77.6% (inactive) with U251 CNS; 65.1% (inactive) and 79.8% (inactive) in the experiment on PC-3 prostate. The growth is 24.7% (inactive) and 96.2% (inactive) in the experiment with SK-MEL-5 melanoma; 88.6% (inactive) and 81.2% (inactive) in the experiment on UACC-62 melanoma (10 µM); -65.9% (active) and -92.3% (active) in the experiment on UACC-62 melanoma (100 µM); 25.3% (inactive) and 70.1% (inactive) with LOX IMVI melanoma; 35.9% (inactive) and 78.7% (inactive) with SK-MEL-28 melanoma; 82.5% (inactive) and 86.8% (inactive) in the experiment with SK-MEL-2 melanoma. In addition, the growth was 79.3% (inactive) and 99.7% (inactive) in the experiment on SN12C renal; 5.91% (active) and 55.4% (inactive) in the experiment on UO-31 renal; 90.6% (inactive) and 88.5% (inactive) in the experiment on TK-10 renal (10 µM); -77.6% (active) and -96.8% (active) with TK-10 renal (100 µM); 40.4% (inactive) and 90.8% (inactive) in the experiment on CAKI-1 renal; -22.1% (active) and 35.8% (inactive) with CCRF-CEM leukemia. Moreover, the growth in the experiment on MOLT-4 leukemia is -11.8% (active) and 84.5% (inactive).

On to `O=[N+]([O-])c1cccc(SSc2cccc([N+](=O)[O-])c2)c1`, for which the growth was 91.9% (inactive) in the experiment with HCT-15 colon; 102% (inactive) with HT29 colon; 102% (inactive) with SNB-75 CNS; 91.1% (inactive) in the experiment on SNB-19 CNS; 99.2% (inactive) in the experiment on U251 CNS; 82.6% (inactive) in the experiment with PC-3 prostate. Moreover, the growth in the experiment on SK-MEL-5 melanoma is 99.4% (inactive); with UACC-62 melanoma (10 µM unless noted), 94.2% (inactive); in the experiment with SK-MEL-28 melanoma, 110% (inactive); in the experiment on SK-MEL-2 melanoma, 98.5% (inactive); with SN12C renal, 93.7% (inactive); with UO-31 renal, 86.5% (inactive). The growth in the experiment on TK-10 renal (10 µM unless noted) was 109% (inactive); in the experiment on ACHN renal, 99.5% (inactive); in the experiment on CAKI-1 renal, 103% (inactive); with A498 renal it was 119% (inactive); in the experiment with CCRF-CEM leukemia, 50.6% (inactive); with MOLT-4 leukemia it was 82.1% (inactive).

With `CC(=O)NCC(=O)c1ccc([N+](=O)[O-])cc1`, the growth in the experiment on HCT-15 colon was 111% (inactive); in the experiment on HT29 colon it was 107% (inactive); in the experiment with SNB-75 CNS, 99.1% (inactive); with SNB-19 CNS, 103% (inactive); in the experiment on U251 CNS it was 102% (inactive); with PC-3 prostate it was 98.4% (inactive). The growth is 103% (inactive) in the experiment with SK-MEL-5 melanoma; 101% (inactive) in the experiment on UACC-62 melanoma (10 µM unless noted); 95% (inactive) with LOX IMVI melanoma; 105% (inactive) in the experiment on SK-MEL-28 melanoma; 136% (inactive) in the experiment on SK-MEL-2 melanoma; 102% (inactive) in the experiment on EKVX NSCLC. Further, the growth in the experiment with SN12C renal is 105% (inactive); with UO-31 renal it was 80.5% (inactive); in the experiment with ACHN renal it was 103% (inactive); in the experiment with CAKI-1 renal it was 103% (inactive); in the experiment with A498 renal, 81.2% (inactive); in the experiment with CCRF-CEM leukemia, 99.5% (inactive). In addition, the growth with MOLT-4 leukemia was 98.4% (inactive).

As to `COc1ccc2cc1Oc1ccc(cc1)C[C@H]1c3cc(c(OC)cc3CCN1C)Oc1c(OC)c(OC)cc3c1[C@H](C2)N(C)CC3`, the growth was 3.41% (active) in the experiment with HCT-15 colon; -32.7% (active) with HT29 colon; -7.64% (active) in the experiment with SNB-75 CNS; 57.7% (inactive) with SNB-19 CNS; 24.2% (inactive) in the experiment with U251 CNS; 28.8% (inactive) in the experiment on PC-3 prostate. In addition, the growth in the experiment with SK-MEL-5 melanoma was 21.1% (inactive); in the experiment on UACC-62 melanoma (10 µM), 103% (inactive); with UACC-62 melanoma (100 µM) it was 80.7% (inactive) and 64.2% (inactive); in the experiment with LOX IMVI melanoma, -43.7% (active); in the experiment with SK-MEL-2 melanoma, 131% (inactive); in the experiment with SN12C renal, 82.2% (inactive). The growth with UO-31 renal is 3.4% (active); in the experiment with TK-10 renal (10 µM), 76.7% (inactive); in the experiment on TK-10 renal (100 µM), 71.7% (inactive) and 56.9% (inactive); in the experiment on ACHN renal, 74.1% (inactive); in the experiment with CAKI-1 renal it was 68.9% (inactive); in the experiment with CCRF-CEM leukemia, 3.76% (active). Also, the growth in the experiment on MOLT-4 leukemia is 28.2% (inactive).

With `CN1CNC(=O)NC1`, the growth is 109% (inactive) and 101% (inactive) in the experiment with HCT-15 colon; 101% (inactive) in the experiment with HT29 colon; 94.8% (inactive) and 110% (inactive) in the experiment on SNB-75 CNS; 109% (inactive) and 103% (inactive) in the experiment with SNB-19 CNS; 118% (inactive) and 87.5% (inactive) in the experiment with U251 CNS; 94% (inactive) and 87.2% (inactive) in the experiment on PC-3 prostate. Also, the growth is 113% (inactive) and 95.9% (inactive) in the experiment on SK-MEL-5 melanoma; 111% (inactive) and 107% (inactive) with UACC-62 melanoma (10 µM unless noted); 113% (inactive) and 118% (inactive) in the experiment on SK-MEL-28 melanoma; 114% (inactive) in the experiment on SK-MEL-2 melanoma; 97.3% (inactive) in the experiment on EKVX NSCLC; 105% (inactive) and 102% (inactive) in the experiment with SN12C renal. For the same compound, the growth with UO-31 renal was 98.5% (inactive) and 87.6% (inactive); in the experiment on TK-10 renal (10 µM unless noted), 112% (inactive) and 115% (inactive); with ACHN renal it was 113% (inactive) and 107% (inactive); with CAKI-1 renal, 98.5% (inactive) and 106% (inactive); with CCRF-CEM leukemia, 108% (inactive) and 91.3% (inactive); in the experiment with MOLT-4 leukemia it was 99.9% (inactive) and 85.2% (inactive).

For `Cc1ccc(=O)[nH]n1`, the growth was 110% (inactive) and 105% (inactive) with HCT-15 colon; 108% (inactive) and 99.5% (inactive) with HT29 colon; 108% (inactive) and 103% (inactive) with SNB-75 CNS; 93.9% (inactive) in the experiment on SNB-19 CNS; 99.7% (inactive) and 92.4% (inactive) with U251 CNS; 96.3% (inactive) and 92% (inactive) in the experiment on PC-3 prostate. In addition, the growth is 101% (inactive) and 105% (inactive) in the experiment on SK-MEL-5 melanoma; 106% (inactive) and 104% (inactive) in the experiment on UACC-62 melanoma (10 µM unless noted); 94.7% (inactive) and 107% (inactive) in the experiment on LOX IMVI melanoma; 111% (inactive) and 115% (inactive) with SK-MEL-28 melanoma; 116% (inactive) and 99.5% (inactive) with SK-MEL-2 melanoma; 114% (inactive) and 115% (inactive) in the experiment on EKVX NSCLC. Moreover, the growth in the experiment on SN12C renal was 107% (inactive) and 99.3% (inactive); in the experiment with TK-10 renal (10 µM unless noted), 110% (inactive) and 101% (inactive); with CAKI-1 renal it was 103% (inactive) and 97.7% (inactive); in the experiment on CCRF-CEM leukemia it was 107% (inactive) and 99.6% (inactive); with MOLT-4 leukemia it was 105% (inactive) and 101% (inactive).

Values taken from PubChem BioAssay (NCI).
